From PubChem BioAssay
Most compounds without a hit are left out; they make up all but 12% or so of the library.
Pf growth 48h – inhibits P. falciparum growth in the first generation, 48 h | P. falciparum luciferase growth in erythrocytes, 48 h | Potency, µM (highest dose often 28.7 µM), for inactives: top-dose activity change, negative = inhibition, usual class: inhibitors | 5.9% of 310,000 active; further: on the % scale 0 is the no-effect control and ±100 the full control effect
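First compound was added to culture medium, then infected red cells at 0.1% parasitemia and 2% hematocrit (final). After incubation at 37 C under 5% CO2, luciferase detection reagent was dispensed and light output recorded.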
Sm TGR block – S. mansoni TGR enzyme inhibition; Q962Y6; purified TGR, DTNB reduction, TNB absorbance 405 nm; Potency, µM (titrated, usually from 114 µM), without a hit: at the highest dose activity change, negative = inhibition, usual class: inhibitors; 3% of 360,000 active; further: on the % scale 0 is the no-effect control and ±100 the full control effect; nearly all actives have a fitted effect of over 60% in size
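Kinetic colorimetric format: TGR-catalysed, NADPH-driven DTNB reduction monitored via TNB absorbance. Enzyme dispensed at 20 nM; compound exposure 15 min at room temperature before reaction start.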
Pf growth 96h – inhibits malaria parasite growth, 96 h; P. falciparum luciferase reporter growth, 96 h; Potency, µM (top dose mostly 28.7 µM), inactives show at the top dose activity change, negative = inhibition, hits mostly inhibitors; 6.9% of 320,000 active; AID 504834; further: on the % scale 0 is the no-effect control and ±100 the full control effect
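P. falciparum expressing integrated firefly luciferase grown in erythrocytes (2% hematocrit, 0.05% parasitemia final) with compounds for 96 hours at 37 C, 5% CO2. Growth inhibition read as loss of luminescence after adding luciferase detection reagent.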
AmpC inh no detg – AmpC beta-lactamase inhibition without detergent; 0.52% of 330,000 active; Potency, µM (doses to about 57.1 µM), without a hit: at the highest dose activity change, negative = inhibition, actives largely listed as inhibitors; P00811; AID 485341; AmpC nitrocefin hydrolysis, absorbance 480 nm, 0.0001% Triton;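 further: plate controls were no compound for no effect and no enzyme for full effect; nearly all actives have a fitted effect of over 20% in size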
Target sequence (P00811 whole entry, looked up): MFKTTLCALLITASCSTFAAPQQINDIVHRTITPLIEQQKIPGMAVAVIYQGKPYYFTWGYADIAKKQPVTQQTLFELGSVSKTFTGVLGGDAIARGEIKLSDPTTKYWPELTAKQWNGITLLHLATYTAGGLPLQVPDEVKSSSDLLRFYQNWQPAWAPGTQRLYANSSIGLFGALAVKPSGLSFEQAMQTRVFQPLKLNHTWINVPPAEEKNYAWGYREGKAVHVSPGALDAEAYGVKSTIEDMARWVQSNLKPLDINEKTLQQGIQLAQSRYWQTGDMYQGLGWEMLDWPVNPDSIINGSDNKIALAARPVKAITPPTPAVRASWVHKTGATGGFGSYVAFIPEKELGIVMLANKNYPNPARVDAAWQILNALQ
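20 mM phosphate pH 7.0 + 0.01% (detergent screen) or 0.0001% Triton X-100; 5.3 nM AmpC reagent; cpd preinc 15 min RT; nitrocefin (800 uM stock) to start; A480 q20 s × 4 min; Activity was normalised to no-enzyme and no-compound control wells.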
SARS PLpro yeast – blocks SARS-CoV papain-like protease in a yeast assay | Potency, µM (highest dose often 32.9 µM), for inactives: at the top dose activity, positive = growth rescue, usual class: activators | S. cerevisiae expressing SARS-CoV PLpro, growth rescue | 0.19% of 330,000 active; calls by dose curve; further: 0% is about no effect; nearly all actives have a fitted effect of over 55% in size
AmpC detergent – inhibitors of E. coli AmpC beta-lactamase with detergent. Potency, µM (highest dose often 114 µM), for the others: at the top dose activity change, negative = inhibition, actives largely listed as inhibitors. 0.041% of 370,000 active. AmpC hydrolysis of nitrocefin, absorbance 480 nm, 0.01% Triton;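 further: 0% = no-compound wells and -100% = no-enzyme wells; nearly all actives have a fitted effect of over 25% in size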
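AmpC (5.3 nM in the dispensed reagent) in 20 mM phosphate pH 7.0 with 0.01% (detergent screen) or 0.0001% Triton X-100 was preincubated with compounds for 15 min at room temperature. Nitrocefin was then added from an 800 uM solution, and hydrolysis was followed at 480 nm.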
An asterisk follows results filed as active; ? = inconclusive; / = no result shown; ! = a repeat was not active. Unless noted, the call rests on the fitted dose curve; in most records, active means well fitted curve in the direction sought with a large enough effect; inconclusive means small, poorly fitted or top-dose-only effect, or another doubt; inactive means no such curve, though single readings can be large; an effect the other way counts as inactive or inconclusive. Potency means the concentration at half of the fitted maximal effect.

SMILES	Pf growth 48h	Sm TGR block	Pf growth 96h	AmpC inh no detg	SARS PLpro yeast	AmpC detergent
Cc1ccc(C)c(C(=O)COC(=O)C(C)N2C(=O)C3C4CCC(C4)C3C2=O)c1 (centres undefined)	-1%	22µM*	?	74%	-2%	-3%
CCn1cc2nc(SCc3cccc(C(F)(F)F)c3)n(Cc3ccc(C)cc3)c(=O)c2n1	/	19%	/	/	/	-1%
Cc1cc(C)cc(NC(=O)CCCn2nc(C)c3c(C)n(-c4ccccc4)nc3c2=O)c1	9%	3%	13µM*	-13%	0%	1%
Cc1ccc(-c2nc(CS(=O)(=O)CC(=O)N3CC(C)CC(C)C3)c(C)o2)cc1 (centres undefined)	24%	2.2µM*	?	40µM*	-7%	-3%
Cc1ccc(NCCC(=O)c2cccc([N+](=O)[O-])c2)c(C)c1	4%	0.5µM*	10%	20µM*	-32%	5%
Cc1cnc([N+](=O)[O-])n1CCOC(=O)NC(=O)c1ccccc1	-17%	2%	?	-12%	-3%	6%
CCc1ccc(C(O)(c2ccccc2OC)C(CN2CCOCC2)c2ccccc2)cc1 (centres undefined)	?	-17%	15%	141%	-9%	0%
Cc1ccc(S(=O)(=O)N2CCC(C(=O)Nc3ccc(S(=O)(=O)N4CCCC4)cc3)CC2)cc1	13µM*	-8%	4.7µM*	-11%	12%	-20%
COc1ccc(Cl)cc1C(=O)Nc1ccc2nc3n(c(=O)c2c1)CCCC3	?	1%	2.1µM*	-3%	-1%	2%
CCCOc1ccc(C2C(=O)N(C3CCCCCC3)CC(=O)N2CCC2=CCCCC2)cc1OC (centres undefined)	/	-5%	/	/	/	-10%
Cc1cccc(NCc2ccc(O)c3ncccc23)c1	6%	0.1µM*	?	-15%	-1%	5%
CCc1ccc(NC(=O)Cc2ccc(-n3cccc3)cc2)cc1	20%	2%	2.1µM*	-32%	6%	-14%
Cc1c(NC(=O)c2cc([N+](=O)[O-])ccc2N2CCOCC2)cccc1-c1nc2ccccc2o1	/	12%	/	/	/	-1%
CCC(CC)C(=O)Nc1cccc(C(=O)Nc2ccc(S(=O)(=O)Nc3ccc(C)cc3)cc2)c1	?	7%	?	-31%	7%	-3%
COc1ccc(OCC(=O)NC2CCCN(Cc3ccc(Cl)cc3)C2)cc1 (centres undefined)	13µM*	2%	?	136%	-8%	3%
CCOC(=O)c1nnc2c(-c3ccc(Cl)cc3)c(C)nn2c1N	/	-1%	/	/	/	3%
CCn1c(SC)nnc1C1CCN(S(=O)(=O)c2ccc(OC)cc2)CC1	4%	1%	-26%	8%	3%	-7%
Cc1nc2sc3c(c2c(=O)o1)CCCC3	22%	-18%	2.1µM*	-17%	-5%	?
CC(=O)c1ccc(N2CCN(S(=O)(=O)c3ccc4c(c3)CC(C)N4C(C)=O)CC2)cc1 (centres undefined)	?	-3%	?	151%	8%	-2%
Cc1ccc2c(c1)c1c3n2CCN(CCC(=O)O)C3CCC1 (centres undefined)	28%	-4%	-26%	-8%	0%	5%
CCOc1cc(-c2c(C#N)c(N)nc3c2CCc2ccccc2-3)ccc1O	?	-15%	-4%	-38%	-2%	-11%
CC[n+]1c(-c2ccccc2)c2cc(N)ccc2c2ccc(N)cc21	0.048µM*	/	0.003µM*!	/	/	/
C#CCOCCOCCOCCNc1nc(N2CCN(C(=O)[C@H]([C@@H](C)O)n3cc(CCCCN)nn3)CC2)nc(N2CCN(C(=O)[C@H](CCCCN)n3cc(CCCC)nn3)CC2)n1	?	-12%	57%	222%	-9%	2%
CCCN1C(=O)C(NC(=O)c2ccccc2OC)(C(F)(F)F)C(C(=O)OC)=C1C (centres undefined)	/	9%	/	/	/	1%
CCN(CC(=O)Nc1c(F)cccc1F)C(=O)c1ccc(Cl)c(S(=O)(=O)N2CCCCC2)c1	-23%	-18%	?	-2%	1%	-11%
SMILES	Pf growth 48h	Sm TGR block	Pf growth 96h	AmpC inh no detg	SARS PLpro yeast	AmpC detergent
Cc1ccc(S(=O)(=O)c2nc(-c3ccccc3)oc2N2CCCCCC2)cc1	/	-21%	/	/	/	5%
C=CCNC(=S)Nc1cccc([N+](=O)[O-])c1	-4%	32µM*	7%	13%	6%	2%
Cc1nn(CCC(=O)NCc2cccc(Br)c2)c(=O)c2nn(-c3ccccc3)c(C)c12	/	-8%	/	/	/	?
CCCC1CC(CSC(=N)N)OC1=O (centres undefined)	/	0%	35%	-23%	14µM*	-5%
O=C(CSc1nc2ncc(Br)cc2[nH]1)c1cccc([N+](=O)[O-])c1	-19%	-4%	-64%	32µM*	-18%	?
Cc1ccccc1NC(=O)Cc1nnc(SCC(=O)NC2CCCCC2)n1C	-1%	-7%	-7%	0%	4%	-9%
Cc1ccc(C(=O)OC2OC(=O)C(Cl)=C2N2CCOCC2)cc1 (centres undefined)	3%	5%	42%	-49%	-3%	11µM*
Cc1c(Cl)cnc(NC(=O)COC(=O)/C=C/c2ccco2)c1Cl	31%	10µM*	44%	-31%	11%	?
Cc1ccc(NC(=S)N=Nc2c(O)[nH]c3ccccc23)cc1	5.2µM*	21%	1.9µM*	-55%	-6%	-13%
COc1ccc2nc(C)cc(NCc3ccc(F)cc3)c2c1	?	-6%	2.6µM*	0%	1%	?
CCn1cnc2c1c(=O)n(CC(=O)Nc1cc(C)on1)c(=O)n2Cc1ccccc1	?	0%	?	-3%	12%	-6%
COc1ccccc1NS(=O)(=O)c1cc(C(=O)N2CCCC2)ccc1F	3.3µM*	1%	?	-5%	-1%	-2%
CNC(=S)NNC(=O)c1sccc1C	12%	12%	?	-13%	23%	2%
Cn1ncc2c(Nc3cc(C(F)(F)F)ccc3Cl)ncnc21	/	6%	/	/	/	3%
COc1ccc(-c2csc3nc(C)nc(N4CCN(C(C)=O)CC4)c23)cc1OC	4.1µM*	-1%	5%	96%	-1%	-3%
O=C(CN1C(=O)/C(=C\c2ccccc2Br)Oc2ccccc21)NCCCN1CCOCC1	-4%	-9%	2.3µM*	218%	29%	-4%
COc1ccc2c3c(cccc13)C(=O)CC2	33%	-16%	34%	-17%	-3%	0%
Cc1cccc(-n2c(SCC(=O)N3CC(=O)Nc4ccccc43)nc3ccccc3c2=O)c1C	?	-19%	3.7µM*	?	11%	-13%
